Source: PubChem BioAssay
Only some compounds are listed: those with a hit (about 6.2% of all), similar ones and a draw of the others.
KB-3-1 tox = qHTS assay for MDR1-selective chemotherapeutics: Primary screen using the parental adenocarcinoma cell KB-3-1 | KB-3-1 viability, CellTiter-Glo ATP luminescence, 72 h | Potency, µM (doses to about 46.1 µM), actives largely listed as cytotoxic | actives 1.4% (n = 400,000); note: % is set by controls: 0 for no effect and ±100 for the full control effect; nearly all actives have a fitted effect of over 60% in size
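Luminescent ATP read-out (CellTiter-Glo) measures survival of drug-naive KB-3-1 cells after 72 h compound exposure at 37 °C. Titration series was screened from lowest to highest concentration, with DMSO vehicle plates as background controls.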
ATXN viability = Viability Counterscreen for Primary qHTS for Inhibitors of ATXN expression. S2 cells (HEK-293 line with an ATXN2-luciferase reporter) viability, CellTiter-Fluor protease fluorescence, 24 h. Potency, µM (top dose mostly 56.7 µM), hits mostly cytotoxic. actives 0.49% (n = 400,000); note: nearly all actives have a fitted effect of over 40% in size
KB-V1 MDR tox = qHTS assay for MDR1-selective chemotherapeutics: Primary screen using the drug-selected MDR subline cells KB-V1. KB-V1 MDR cells viability, CellTiter-Glo, 72 h. Potency, µM (doses to about 46.1 µM), most hits filed as cytotoxic. actives 3.4% (n = 400,000); note: % is set by controls: 0 for no effect and ±100 for the full control effect; nearly all actives have a fitted effect of over 60% in size
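qHTS viability screen in drug-selected KB-V1 MDR cells: 72 h compound treatment at 37 degrees C, ATP luminescence end point.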
HT1080 IDH1KD tx = qHTS for induction of synthetic lethality in tumor cells producing 2HG: qHTS for the HT-1080-IDH1KD cell line; AID 686971, 2013; Potency, µM (series often up to 46.1 µM), inactives show top-dose activity, negative = toxicity, most hits filed as cytotoxic; actives 2% (n = 360,000); HT-1080 IDH1 knockdown viability, ATP luminescence, 48 h;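 note: 0% = DMSO wells and -100% = cell-free medium wells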
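IDH1KD HT-1080 cells, 750/well, RPMI + 5% FBS; compound pinned after 2 h settling; 48 h, 37 °C; CellTiter-Glo luminescence; % activity normalised to DMSO and no-cell wells; curves fitted, classed by r2 and efficacy.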
ATXN2 expr inh = Primary qHTS for Inhibitors of ATXN expression. HEK-293 ATXN2-luciferase reporter, luminescence, 24 h. Potency, µM (top dose mostly 57 µM), inactives show at the top dose activity change, negative = inhibition, most hits filed as inhibitors. actives 0.72% (n = 360,000). AID 1745845, 2022; note: % is set by controls: 0 for no effect and ±100 for the full control effect; nearly all actives have a fitted effect of over 55% in size
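qHTS (up to 57 uM final) was run with 24 h compound exposure of reporter cells at 37 °C. Each well was multiplexed: SteadyGlo luminescence measured ATXN2-luciferase expression after a fluorogenic Gly-Phe-AFC viability readout (25 uM final).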
HT1080NT lethal = qHTS for induction of synthetic lethality in tumor cells producing 2HG: qHTS for the HT-1080-NT fibrosarcoma cell line; HT-1080-NT fibrosarcoma viability, CellTiter-Glo ATP luminescence, 48 h; Potency, µM (top dose mostly 46.1 µM), inactives show at the highest dose activity, negative = less viability, hits mostly cytotoxic; actives 1.6% (n = 360,000); AID 686970, 2013;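 note: NT is the 2HG producing partner of a matched IDH1 knockdown line; 0% = DMSO-treated cells and -100% = media-only wells without cells; nearly all actives have a fitted effect of over 55% in size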
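HT-1080-NT; 750 cells/well; 5% FBS RPMI; 48 h compound, 37 degrees C; CellTiter-Glo luminescence; curve fitting and curve-class assignment.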
The depositor's hits bear a star; [ ] = dose if it differs, or a comment. Calls come from the whole dose curve; as a rule, active = well fitted curve in the direction sought with a large enough effect; inconclusive = small, poorly fitted or top-dose-only effect, or another doubt; inactive = no such curve, though single readings can be large; an effect the other way counts as inactive or inconclusive. Potency is the fitted concentration of half-maximal effect.

For CCOC(=O)c1cc(C#N)c(SC)nc1C the results were KB-3-1 tox inactive, ATXN viability inactive, KB-V1 MDR tox inactive, HT1080 IDH1KD tx 6.3%, ATXN2 expr inh 2.0% and HT1080NT lethal 2.5%.
For COc1ccc(CCNC(=O)COc2ccc(S(=O)(=O)NC(C)C)cc2Cl)cc1OC the results were KB-3-1 tox inactive, ATXN viability inactive, KB-V1 MDR tox inactive, HT1080 IDH1KD tx 11.2µM*, ATXN2 expr inh 2.7% and HT1080NT lethal inconclusive.
`N#CC1=C(N)C(C#N)(C#N)[C@H](c2c(F)cccc2F)[C@H]2CC3(CC=C12)OCCO3` gave KB-3-1 tox 6.51µM*, ATXN viability inconclusive, KB-V1 MDR tox inconclusive, HT1080 IDH1KD tx 10µM*, ATXN2 expr inh inconclusive and HT1080NT lethal inconclusive.
CCC1(C2CCN(C(=O)c3ccc4ccccc4c3)CC2)NC(=O)N(CCc2scnc2C)C1=O (stereo not given) was read as ATXN viability inactive.
Cc1nn(CCCC(=O)Nc2cccc(F)c2)c(=O)c2c1sc1ccccc12 was read as KB-3-1 tox inactive and KB-V1 MDR tox inactive.
Screening CC(=O)Nc1ccc(S(=O)(=O)Nc2c(C)nn(-c3ccccc3)c2C)cc1 returned KB-3-1 tox inactive, ATXN viability inconclusive, KB-V1 MDR tox inactive, HT1080 IDH1KD tx 6.2%[9.24 µM], ATXN2 expr inh -17.8% and HT1080NT lethal -25.2%.
For CCOc1c(Br)ccc2c1sc1nc[nH]c(=O)c12 the results were KB-3-1 tox inconclusive, ATXN viability inactive, KB-V1 MDR tox 20.6µM*, HT1080 IDH1KD tx 0.6%, ATXN2 expr inh 1.8% and HT1080NT lethal -1.7%.
Screening CC(C)N(CCCNC(=O)Nc1ccc(C(C)(C)C)cc1)C[C@H]1O[C@@H](n2cc(Br)c3c(N)ncnc32)[C@H](O)[C@H]1O returned ATXN2 expr inh 21.7µM*.
`CCCCn1c(=O)nc2n(-c3ccccc3C)c3ccccc3cc-2c1=O` gave KB-3-1 tox inactive, ATXN viability inactive, KB-V1 MDR tox 10.3µM*, HT1080 IDH1KD tx 8.9%, ATXN2 expr inh 0.4% and HT1080NT lethal 7.7%.
`CCC(CC)c1nc(C#N)c(NCc2ccccc2)o1` gave KB-3-1 tox 14.6µM*, ATXN viability inactive, KB-V1 MDR tox inconclusive, HT1080 IDH1KD tx inconclusive, ATXN2 expr inh -3.4% and HT1080NT lethal inconclusive.
CCOc1ccc(NC(=O)CSc2nc3ccccc3c(=O)n2CCC(=O)NC2CCCCC2)cc1 was read as KB-3-1 tox inactive, ATXN viability inactive, KB-V1 MDR tox inactive and ATXN2 expr inh 9.6%.
For Oc1ccc(CCNc2c3ccccc3nc3ccccc23)cc1O the results were KB-3-1 tox 18.4µM*, ATXN viability inconclusive, KB-V1 MDR tox inactive, HT1080 IDH1KD tx inconclusive, ATXN2 expr inh inconclusive and HT1080NT lethal 23.1µM*.
`COc1ccc(C=CC(=O)c2ccc(OC)c(OC)c2O)cc1OC` gave KB-3-1 tox inactive, ATXN viability inactive, KB-V1 MDR tox inconclusive, HT1080 IDH1KD tx 25.9µM*, ATXN2 expr inh 1.7% and HT1080NT lethal inconclusive.
C=CCn1c(SCC(C)=O)nc2scc(-c3ccco3)c2c1=O was read as KB-3-1 tox inactive, ATXN viability inactive, KB-V1 MDR tox inactive, HT1080 IDH1KD tx -4.3%, ATXN2 expr inh -6.0% and HT1080NT lethal -6.7%.
`O=C(c1ccccc1)N1CCC(c2nc(-c3ccc(S(=O)(=O)NCC4CCCO4)cc3)no2)CC1` (stereo not given) gave KB-3-1 tox 8.2µM*, ATXN viability inactive, KB-V1 MDR tox 9.2µM*, HT1080 IDH1KD tx -2.9%, ATXN2 expr inh -18.5% and HT1080NT lethal inconclusive.
For Cc1ccc(-c2nnn(CC(=O)N(c3cccc(F)c3)C(C(=O)NC3CCCC3)c3ccco3)n2)o1 (stereo not given) the results were KB-3-1 tox inactive, ATXN viability inconclusive, KB-V1 MDR tox inactive, HT1080 IDH1KD tx 2.82µM*, ATXN2 expr inh -38.4% and HT1080NT lethal inconclusive.
Cn1cccc1Cc1nnc(SCC(=O)Nc2ccc3c(c2)OCCO3)n1-c1ccc(F)cc1 was read as KB-3-1 tox inactive, ATXN viability inactive, KB-V1 MDR tox inactive, HT1080 IDH1KD tx 8.8%, ATXN2 expr inh 8.4% and HT1080NT lethal 7.5%.
Screening CCOC(=O)NNc1ccc(N(CC)CC(C)O)nn1 (stereo not given) returned ATXN viability inactive and ATXN2 expr inh 5.4%.
Screening COc1cc(C)c(CN2CCOc3ccc(C(O)c4cccnc4)cc3C2)cc1C (stereo not given) returned ATXN viability inactive.
For COc1cc(/C=N/NC(=O)c2cccc(N3CCCC3=O)c2)ccc1O the results were KB-3-1 tox inactive, ATXN viability inactive, KB-V1 MDR tox inactive, HT1080 IDH1KD tx 18.5%, ATXN2 expr inh 41.6% and HT1080NT lethal 22.4%.
`COc1ccc(OC)c(NC(=O)c2cnc(Nc3ccccc3OC)c3ccccc23)c1` gave KB-3-1 tox 7.31µM*, ATXN viability inactive, KB-V1 MDR tox 6.51µM*, HT1080 IDH1KD tx inconclusive, ATXN2 expr inh -21.7% and HT1080NT lethal inconclusive.
`CC(=O)Nc1ccc(NC(=O)CSc2nc3c([nH]c4ccccc43)c(=O)n2-c2ccccc2F)cc1` gave KB-3-1 tox inconclusive, ATXN viability inconclusive, KB-V1 MDR tox inactive, HT1080 IDH1KD tx inconclusive, ATXN2 expr inh 21.9% and HT1080NT lethal -28.5%.
COc1ccc(CNc2ncnc3onc(-c4ccc(F)cc4)c23)cc1 was read as KB-3-1 tox inactive, ATXN viability inactive, KB-V1 MDR tox inconclusive and ATXN2 expr inh 0.7%.
`CCOC(=O)N1CCC(NC(=O)c2ccc3c(c2)N(Cc2ccc(Cl)cc2)C(=O)c2ccccc2S3(=O)=O)CC1` gave KB-3-1 tox inactive, ATXN viability inactive, KB-V1 MDR tox inactive and ATXN2 expr inh 16.8%.
For CCOc1ccc2nc(N3CCCC(C(=O)NCCc4ccc(SC)cc4)C3)sc2c1 (stereo not given) the results were KB-3-1 tox inactive and KB-V1 MDR tox inactive.
CC1(C)CC(=O)C(C2C3=C(CC(C)(C)CC3=O)Oc3ccccc32)C(=O)C1 (stereo not given) was read as KB-3-1 tox inactive, ATXN viability inactive, KB-V1 MDR tox inactive, HT1080 IDH1KD tx -5.6%, ATXN2 expr inh 0.9% and HT1080NT lethal 28.5%.
